From PubChem BioAssay (NCI)
Compounds without any hit were thinned out: in the full panel of roughly 83,000, 20% have a hit.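 Values shown are percent growth following 48 h exposure of cells in 96-well plates to a single concentration of compound; below 10 was considered active.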 Unmarked numbers belong to inactive results. Activity calls are given as the source filed them.

Experiments:
Assay in all cases: NCI-60 one-dose screen, 48 h (100 = growth as untreated, 0 = no growth, -100 = all killed)
Conditions in all cases: 10 µM unless noted
[1] = tested on: NCI-H23 lung
[2] = tested on: NCI-H226 lung
[3] = tested on: NCI-H322M lung
[4] = tested on: HOP-62 NSCLC
[5] = tested on: NCI-H460 lung
[6] = tested on: NCI-H522 lung
[7] = tested on: A549/ATCC NSCLC
[8] = tested on: 786-0 renal
[9] = tested on: COLO 205 colon
[10] = tested on: DU-145 prostate
[11] = tested on: K-562 leukemia
[12] = tested on: MALME-3M melanoma
[13] = tested on: MDA-MB-231 breast
[14] = tested on: RXF 393 renal
[15] = tested on: SF-268 CNS
[16] = tested on: SF-295 CNS
[17] = tested on: SF-539 CNS
[18] = tested on: UACC-257 melanoma
[19] = tested on: M14 melanoma
[20] = tested on: HCT-15 colon

Row | SMILES | growth [1] | growth [2] | growth [3] | growth [4] | growth [5] | growth [6] | growth [7] | growth [8] | growth [9] | growth [10] | growth [11] | growth [12] | growth [13] | growth [14] | growth [15] | growth [16] | growth [17] | growth [18] | growth [19] | growth [20]
1 | CN1COc2ccc3ccccc3c2C1 | 88.8% | 93.7% | 91.4% | 80.1% | 107% | 90.3% | 97.4% | 91% | 133% | 107% | 99.7% | 111% | 102% | 107% | 100% | 96.1% | 84.9% | 107% | 86.4% | 106%
2 | O=C(C(Br)Br)C(Br)C(Br)c1ccccc1 (stereo not given) | 90.1% | 95% | 109% | 109% | 104% | -33.3% (active) | 98.5% | 107% | 4.54% (active) | 87.4% | 18.9% | -37.9% (active) | 109% | 25.3% | 116% | 116% | 97.2% | 57.7% | 81.5% | 20.5%
3 | CC(C)[O-].CC(C)[O-].CN(CCN(C)Cc1cc(F)cc(F)c1[O-])Cc1cc(F)cc(F)c1[O-].[Ti+4] | 6.91% (active) | 25.6% | 0.494% (active) | -5.62% (active) | -27.8% (active) | -32.3% (active) | 2.03% (active) | 19.1% | 1.34% (active) | 17.7% | 8.81% (active) | -55.4% (active) | 11% | -79.1% (active) | 6.13% (active) | -9.78% (active) | -0.0224% (active) | 17.1% | -41.9% (active) | 15.5%
4 | O=[N+]([O-])c1ccc(N/N=C\c2ccccc2[N+](=O)[O-])nc1 | 98.2% | 106% | 105% | 123% | 101% | 97.5% | 92.2% | 104% | 133% | 101% | 94.6% | 117% | 110% | 102% | 107% | 103% | 109% | 119% | 126% | 100%
5 | O=C(NCCc1ccccc1)C1CCC(=O)N1Cc1ccc(Br)cc1 (stereo not given) | 104% | 95.1% | 101% | 93% | 102% | 67.1% | 79.1% | 105% | 108% | 109% | 107% | 96.7% | 114% | 106% | 106% | 106% | 96% | 79.9% | 104% | 108%
6 | COc1ncc(-c2ccc3nccc(C#CCN4CCN(S(C)(=O)=O)CC4)c3c2)cc1NS(=O)(=O)c1ccc(F)cc1F | 6.7% (active) | 9.35% (active) | -11.8% (active) | 9.92% (active) | 6.27% (active) | -1.57% (active) | 5.73% (active) | -8.36% (active) | -55.1% (active) | 17.9% | 8.7% (active) | -32.3% (active) | 10.5% | -23.5% (active) | 6.1% (active) | 13% | -16.1% (active) | -4.75% (active) | -2.97% (active) | 10.4%
7 | COc1cc(/C=C/C(=O)N2CCN(C(=O)/C=C/c3ccccc3)CC2)cc(OC)c1OC | 108% | 102% | 104% | 103% | 105% | 92.7% | 99.8% | 101% | 113% | 129% | 97% | 97.8% | 85.6% | 125% | 111% | 110% | 107% | 102% | 103% | 109%
8 | COc1cc(NC(=O)c2cc3ccccc3cc2O)c(OC)cc1Cl | -19.3% (active) | 13.5% | -3.14% (active) | -29.6% (active) | 3.33% (active) | -30.1% (active) | 5.74% (active) | -5.13% (active) | 41.6% | 25.6% | -2.3% (active) | -23.7% (active) | 18.5% | 20.9% | 27.3% | 8.57% (active) | 7.7% (active) | -22.2% (active) | 4.56% (active) | 13.8%
9 | Nc1c2ccccc2nc2ccccc12 (tested in a mixture with another compound) | 19.2% | 11% | 29.8% | 25.8% | 4.41% (active) | -22.3% (active) | 4.37% (active) | 32.5% | 2.36% (active) | 19.4% | 15.3% | 27% | 15.9% | -2.81% (active) | 19.2% | 24.4% | 27.5% | -11.3% (active) | 17.1% | 14.7%
10 | CCOc1cc(-c2ccc[nH]2)[nH]c1/C=C1\N=C(C)C(C(=O)OC)=C1C | -59.4% (active) | -61.9% (active) | -61.8% (active) | -58% (active) | -79.4% (active) | -50.1% (active) | -47.1% (active) | -50.2% (active) | -78.6% (active) | -65.5% (active) | -55.4% (active) | -61.1% (active) | -62.6% (active) | -72.5% (active) | -55.7% (active) | -69.8% (active) | -66.7% (active) | -56.7% (active) | -59.9% (active) | -27% (active)
11 | CCC1=C(c2ccc(OC)cc2)C(C)(C)Oc2c1ccc(O)c2CN1CCCC1 | 13.1% | 29% | 47.7% | 18.7% | -38.1% (active) | 30.4% | 67.1% | 34.2% | 77.1% | 64.8% | -24.9% (active) | -9.28% (active) | 24.2% | 14.9% | 54.3% | -44% (active) | 69.3% | -16.1% (active) | -75.8% (active) | 8.13% (active)
12 | CCCn1cnc2c1c(=O)n(CCCCC(C)=O)c(=O)n2C | 105% | 100% | 97.4% | 101% | 103% | 113% | 95.8% | 104% | 104% | 118% | 90.9% | 113% | 104% | 103% | 99.3% | 118% | 101% | 102% | 104% | 103%
13 | Cc1nn(-c2ccccc2)c2c1oc(=O)c1cc(Cl)ccc12 | 107% | 96.3% | 90.5% | 91.6% | 107% | 113% | 102% | 100% | 120% | 169% | 106% | 106% | 94% | 116% | 90.6% | 109% | 97.9% | 99.7% | 92.6% | 99.4%
14 | CC(=O)c1cc(C(=O)c2ccc3c(c2)Sc2ccccc2N3)c2c(C)cc(C)cn12 | 26.7% | 30% | 44.9% | 20.8% | 0.69% (active) | -31.2% (active) | 3.95% (active) | 4% (active) | -37.4% (active) | 2.22% (active) | 4.47% (active) | 69.6% | -13.5% (active) | 34.3% | 11.9% | -1.02% (active) | -2.53% (active) | 26.9% | 9.62% (active) | 15%
15 | CN(C)c1cccc2c(S(=O)(=O)N[C@H]3CC[C@H]4[C@@H]5CCc6cc(O)ccc6[C@H]5CC[C@]34C)cccc12 | 40.8% | 51% | 57.3% | 66.8% | 7.05% (active) | -10.5% (active) | 18.5% | 34.9% | 8.09% (active) | 24% | 2.22% (active) | 29.6% | 35% | 11.2% | 40.6% | 44.9% | 44.7% | 52.8% | 31.3% | 18%
